The record followed here is PubChem BioAssay AID602340 (Broad Institute, 2012).

The campaign covered roughly 330,000 compounds. About 2,600 (0.79%) were called active. Many of the other results were omitted from the sample, so actives are more common in it than they were. Values without a mark were called inactive.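 How the source made its calls: active means mean ATP rescue above about 67%, or every replicate alone reaching that limit (limit read from the data, passing the limit was not always enough); inconclusive means no clear call, values can overlap the other calls; inactive means mean under the limit and some replicate under it.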

This assay can be described thus: suppressors of statin myotoxicity in C2C12 myotubes, primary screen, cell-based, single point, plate reader (AID 602340).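 Further: myotubes were challenged with 10 µM simvastatin during compound exposure.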 To be noted: C2C12 myotubes + simvastatin, ATP luminescence, 48 h; at 7.49 µM; hits give high values; scaled: DMSO 0, geranylgeraniol control 100.
On to `COc1ccc(S(=O)(=O)N2CC[C@H]3[C@@H](CO)N(C)c4ccc(C#Cc5ccccc5OC)cc4[C@H]32)cc1`, for which the rescue of ATP level was 36%.

As to `CC=CCn1c(SCCCc2ccccc2)nc2c1c(=O)[nH]c(=O)n2C`, the rescue of ATP level was 1.54%.

With `Cc1ccc(C2=CSC3=NS(=O)(=O)CCN23)cc1C`, the rescue of ATP level was 1.19%.

Regarding `CN1c2ccc(-c3ccccc3)cc2[C@@H]2[C@@H](CCN2C(=O)NC2CCCC2)[C@H]1CO`, the rescue of ATP level is -5.4%.

As to `CCCC#Cc1ccc2c(c1)O[C@@H](CN(C)CC1CC1)[C@@H](C)CN([C@H](C)CO)S2(=O)=O`, the rescue of ATP level is 33.5%.

For `C[C@H]1CN([C@@H](C)CO)C(=O)c2cc(NC(=O)C3CCCCC3)ccc2O[C@H]1CN(C)C(=O)Nc1ccccc1`, the rescue of ATP level is 6.29%.

`C[C@H](CO)N1C[C@H](C)[C@H](CN(C)C(=O)C2CCOCC2)Oc2ncc(-c3ccccc3)cc2C1=O`: the rescue of ATP level was -10.6%.

`CCC(=O)N(C)C[C@@H]1Oc2cc(C#Cc3cccnc3)ccc2S(=O)(=O)N([C@H](C)CO)C[C@@H]1C`: the rescue of ATP level was 29.4%.

Take `O=S1(=O)CCN2C(=N1)SC1=C2CCN(Cc2ccccc2)C1`: the rescue of ATP level is 121% (active).

For the compound `CN1CCCCN2[C@H](CO)[C@H](c3ccc(-c4ccc(F)cc4)cc3)[C@@H]2C1`, the rescue of ATP level was 1.44%.

In the case of `COc1ccc(OC)c(CNC(=O)C2CCCN(c3nc4ccccc4o3)C2)c1` (stereo unspecified), the rescue of ATP level is 102% (active).

With `O=C(NCc1nnnn1-c1ccc(Cl)cc1)c1ccc2c(c1)OCO2`, the rescue of ATP level is -0.994%.

Take `CO[C@@H]1CN(C)C(=O)c2ccc(NS(=O)(=O)c3cccc(Cl)c3)cc2OC[C@H](C)NC[C@H]1C`: the rescue of ATP level was 0.734%.

Turning to `CC1CCN(c2nc3c(c(=O)[nH]c(=O)n3C)n2CCCc2ccccc2)CC1`, the rescue of ATP level is 144% (active).

As to `O=C(C[C@@H]1C[C@H]2c3cc(NC(=O)Nc4ccccc4)ccc3O[C@H]2[C@@H](CO)O1)NCc1cccnc1`, the rescue of ATP level is 4.89%.

As for `Cc1[nH]c(=O)c(C(=O)/C=C/c2ccccc2)c2c1CCCC2`, the rescue of ATP level was 165% (active).

Take `Cc1ccc2nc(SCC(=O)NC3CCCC3)[nH]c2c1`: the rescue of ATP level was -36.1%.

`CC=Cc1ccc2n(c1=O)C[C@@H]1[C@@H](CO)[C@H](C(=O)N3CCc4ccccc4C3)N(C(=O)C3CCC3)[C@H]21` (mixture of isomers): the rescue of ATP level was 17.5%.

For `CC(=O)N1[C@@H](CO)[C@H](c2ccccc2)[C@@H]1CN(C(=O)c1ccccc1)C(C)C`, the rescue of ATP level is 3.57%.

Consider `COC(=O)Nc1ccc(S(=O)(=O)Nc2cc(OC)nc(OC)n2)cc1`, for which the rescue of ATP level is -0.957%.

For `Cn1c(N)c(C(=O)COC(=O)COc2ccc(Cl)cc2)c(=O)n(C)c1=O`, the rescue of ATP level is 9.73%.

For `C/C=C/c1ccc2c(c1)O[C@@H](CN(C)C(=O)c1ccncc1)[C@@H](C)CN([C@H](C)CO)S2(=O)=O`, the rescue of ATP level is -3.45%.

`O=C(C[C@H]1CC[C@@H]2NC[C@H](O)COC[C@H]2O1)NCCN1CCCCC1`: the rescue of ATP level is -1.01%.

As to `C/C=C/c1ccc([C@@H]2[C@@H](CO)N(C(=O)CC)[C@H]2CN(C)C(=O)C2CC2)cc1`, the rescue of ATP level was 7.07%.

Take `O=C(C[C@@H]1CC[C@@H]2[C@H](COC[C@@H](O)CN2S(=O)(=O)c2cccc(Cl)c2)O1)N1CCOCC1`: the rescue of ATP level was -7.32%.

On to `CCN(CC(=O)NC(=O)NCc1ccccc1)Cc1nc2ccccc2c(=O)[nH]1`, for which the rescue of ATP level is -7.59%.

Take `C[C@H]1CN([C@@H](C)CO)C(=O)c2c(c3ccccc3n2C)-c2ccccc2CO[C@H]1CN(C)C(=O)Nc1ccc(F)cc1`: the rescue of ATP level is 19.1%.

For the compound `COC(=O)c1ccc(CN2C(=O)NC(c3ccccc3)(c3ccccc3)C2=O)o1`, the rescue of ATP level is 1.69%.

Regarding `O=C(C[C@@H]1C=C[C@H](NC(=O)c2ccc3c(c2)OCO3)[C@H](CO)O1)NCc1ccc(Oc2ccccc2)cc1`, the rescue of ATP level is 8.65%.

In the case of `O=C(C[C@@H]1CC[C@@H]2[C@H](COC[C@H](O)CN2CC2CCOCC2)O1)NCC1CCCCC1`, the rescue of ATP level was 1.6%.

On to `COCCOCCn1cnc2ccccc21`, for which the rescue of ATP level is 14.6%.

Regarding `CCc1nc2ccccc2n(CCOCCOCCn2c(=O)c(CC)nc3ccccc32)c1=O`, the rescue of ATP level is 114% (active).

For the compound `COC(=O)c1sc(N2CCN(Cc3ccccc3)CC2)nc1N`, the rescue of ATP level is 8.62%.

Consider `CO[C@@H]1CN(C)C(=O)c2ccc(NC(=O)c3ccc(F)cc3)cc2OC[C@H](C)NC[C@@H]1C`, for which the rescue of ATP level was -3.77%.

On to `O=C(C[C@@H]1C=C[C@H](NC(=O)Nc2ccc3c(c2)OCO3)[C@H](CO)O1)NCc1ccccc1`, for which the rescue of ATP level is 2.11%.

For the compound `CO[C@@H]1CN(C)C(=O)c2cc(NC(C)=O)ccc2OC[C@H](C)N(CC2CCCCC2)C[C@@H]1C`, the rescue of ATP level is -13.7%.

Turning to `CCCS(=O)(=O)N1CCCC(C(=O)NCc2ccco2)C1` (stereo unspecified), the rescue of ATP level was -3.35%.

`C[C@@H]1CN([C@H](C)CO)C(=O)c2cc(NC(=O)Cc3cn(C)c4ccccc34)ccc2O[C@@H]1CN(C)S(=O)(=O)c1cccs1`: the rescue of ATP level is 34.2%.

`C=CCNC(=S)N/N=C/c1ccc(C)s1`: the rescue of ATP level is 5.1%.

On to `CS(=O)(=O)N1CCN(c2cccc(Cl)n2)CC1`, for which the rescue of ATP level is 109% (active).

Regarding `COCC(=O)Nc1ccc2c(c1)[C@@H]1C[C@H](CC(=O)NCc3ccc(-c4ccccc4)cc3)O[C@H](CO)[C@@H]1O2`, the rescue of ATP level is -0.998%.

As for `Cc1ccc(-c2csc(NC3OC(=O)c4ccccc43)n2)cc1` (stereo unspecified), the rescue of ATP level is -7.28%.

Turning to `Cn1c(N)c(C(=O)COC(=O)c2ccc3ccccc3c2)c(=O)n(C)c1=O`, the rescue of ATP level is -2.95%.

As for `NC(=O)c1ncc(C(F)(F)F)cc1Oc1ccc(F)cc1`, the rescue of ATP level is 162% (active).

On to `CCCCCC(=O)Nc1ccc(S(=O)(=O)Nc2ccc(Cl)nn2)cc1`, for which the rescue of ATP level is -2.2%.

Take `COc1ccc2ccccc2c1CNCc1ccccn1`: the rescue of ATP level is 88.1% (active).

On to `Cc1c(C(=O)N2CCN(c3ccc(F)cc3)CC2)oc2c1C(=O)CCC2`, for which the rescue of ATP level was 87.3% (active).

Consider `O=C(CN1CCOCC1)N[C@@H]1CC[C@H](CCNS(=O)(=O)c2ccccc2F)O[C@H]1CO`, for which the rescue of ATP level is 14.2%.

As for `O=C(C[C@H]1CC[C@H]2[C@@H](COC[C@@H](O)CN2CC2CCOCC2)O1)NCc1ccc(Cl)cc1`, the rescue of ATP level is 7.95%.

For `O=C(C[C@@H]1C=C[C@H](NC(=O)Nc2ccc(C(F)(F)F)cc2)[C@H](CO)O1)NCc1cccc(F)c1`, the rescue of ATP level is 18.6%.

For the compound `CCn1nnnc1SCC(=O)Nc1ccc(N(C)C)cc1`, the rescue of ATP level was -19%.
